Screens (PubChem)
DT40 TDP1 CPT = qHTS for Inhibitors of human tyrosyl-DNA phosphodiesterase 1 (TDP1): qHTS in cells in presence of CPT | chicken DT40 Tdp1-/-;hTDP1 cells + 20 nM CPT, ATP luminescence, 48 h | Potency, µM (doses to about 46.2 µM), for the others: at the top dose activity change, negative = growth inhibition, most hits filed as inhibitors | actives 12% (n = 420,000) | AID 686979, 2013; further: potency means the concentration at half of the fitted maximal effect; on the % scale 0 is the no-effect control and ±100 the full control effect; nearly all actives have a fitted effect of over 55% in size
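Chicken DT40 Tdp1-/- cells complemented with human TDP1, 400 cells/well, exposed to compounds plus 20 nM camptothecin for at least 48 h at 37 C; viability read as ATP content by CellTiter-Glo luminescence.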
TDP1 cell noCPT = qHTS for Inhibitors of human tyrosyl-DNA phosphodiesterase 1 (TDP1): qHTS in cells in absence of CPT | DT40 Tdp1-/- hTDP1 cells, no CPT, ATP luminescence, 48 h | Potency, µM (top dose mostly 46.2 µM), inactives show at the highest dose activity change, negative = growth inhibition, most hits filed as inhibitors | AID 686978, 2013 | actives 15% (n = 420,000); further: potency means the concentration at half of the fitted maximal effect; on the % scale 0 is the no-effect control and ±100 the full control effect; nearly all actives have a fitted effect of over 55% in size
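Chicken DT40 Tdp1-/- cells complemented with human TDP1, screened without camptothecin (DMSO vehicle only), 400 cells/well. Compounds pin-transferred, cells incubated at 37 °C for at least 48 hr. Growth read as ATP-dependent luminescence (CellTiter-Glo, 30 min at RT).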
HepG2 tox = qHTS for Inhibitors of TGF-b: Cytotox Counterscreen; actives 0.76% (n = 410,000); HepG2 CAGA-GFP viability, ATP luminescence, 18 h; Potency, µM (series often up to 46.1 µM), inactives show at the top dose activity change, negative = cytotoxicity, actives largely listed as cytotoxic; further: potency means the concentration at half of the fitted maximal effect
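HepG2 CAGA-GFP cells (1000/well, DMEM with 1% FBS) received compound, then TGF-beta at 500 pg/mL final, and were incubated 18 hours at 37 degrees C. Viability was read by CellTiter-Glo luminescence. Media-only wells were set as complete cell-killing and DMSO as no toxicity.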
TGFb inhibitor = qHTS for Inhibitors of TGF-b. HepG2 CAGA-GFP TGF-b/SMAD3 reporter, GFP fluorescence, 18 h; TGF-beta stimulated, 500 pg/mL final. Potency, µM (top dose mostly 46.1 µM), inactives show top-dose activity, negative = inhibition, hits mostly inhibitors. actives 1.2% (n = 410,000); further: potency means the concentration at half of the fitted maximal effect; on the % scale 0 is the no-effect control and ±100 the full control effect; nearly all actives have a fitted effect of over 65% in size
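Cell-based qHTS in HEPG2 carrying a CAGA-GFP Smad reporter; compounds added before 500 pg/mL final TGF-beta, 18 h incubation at 37 degrees C, GFP fluorescence quantified per cell by imaging cytometry.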
TDP1 inh = qHTS Assay for Inhibitors of Tyrosyl-DNA Phosphodiesterase (TDP1). Potency, µM (titrated, usually from 130 µM), without a hit: top-dose activity change, negative = inhibition, usual class: inhibitors. AID 485290, 2010. actives 0.28% (n = 350,000). recombinant TDP1, AlphaScreen DNA substrate cleavage. Tyrosyl-DNA phosphodiesterase 1 (Homo sapiens), Q9NUW8; further: potency means the concentration at half of the fitted maximal effect; on the % scale 0 is the no-effect control and ±100 the full control effect; nearly all actives have a fitted effect of over 40% in size
Target sequence (Q9NUW8 whole entry, looked up): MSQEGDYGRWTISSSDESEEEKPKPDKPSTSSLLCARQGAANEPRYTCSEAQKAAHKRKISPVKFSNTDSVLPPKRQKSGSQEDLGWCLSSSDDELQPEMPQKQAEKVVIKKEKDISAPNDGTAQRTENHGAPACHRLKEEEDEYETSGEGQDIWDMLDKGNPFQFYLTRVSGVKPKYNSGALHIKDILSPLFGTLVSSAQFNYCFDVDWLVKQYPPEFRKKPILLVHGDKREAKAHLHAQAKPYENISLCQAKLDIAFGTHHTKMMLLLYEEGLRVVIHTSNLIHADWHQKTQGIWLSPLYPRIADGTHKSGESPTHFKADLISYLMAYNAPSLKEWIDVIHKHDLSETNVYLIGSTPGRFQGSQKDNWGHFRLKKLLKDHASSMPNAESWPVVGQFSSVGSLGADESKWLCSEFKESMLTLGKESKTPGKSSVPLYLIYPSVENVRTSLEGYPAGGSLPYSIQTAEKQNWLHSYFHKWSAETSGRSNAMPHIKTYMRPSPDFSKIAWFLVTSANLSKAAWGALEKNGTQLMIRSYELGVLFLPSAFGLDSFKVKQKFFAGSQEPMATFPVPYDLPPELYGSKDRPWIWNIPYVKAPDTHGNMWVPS
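Signal: AlphaScreen proximity between streptavidin donor and anti-FITC acceptor beads on intact substrate. Reaction: Tdp1 1 nM, substrate 15 nM final, 5 min RT after 15 min compound preincubation.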
IL1B secr inh = qHTS for Inhibitors of Inflammasome Signaling: IL-1-beta AlphaLISA Primary Screen. actives 4.7% (n = 360,000). activity change, % at 57.5 µM. AID 743279, 2014. THP-1 LPS/ATP IL-1B secretion, AlphaLISA, 16 h; hits give low values; in the data active means activity change below about -50%; inconclusive means mostly about -30% to -49%; further: on the % scale 0 is the no-effect control and ±100 the full control effect
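THP-1 cells pretreated 1 hr with compounds (up to 57.5 uM final), then stimulated with LPS (250 ng/mL final) plus ATP (1.25 mM final); secreted IL-1B measured by AlphaLISA after 16 hr, decreased signal indicating inhibition.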
Active calls of the source: *; u = inconclusive; x = no result shown; [ ] = remark or other dose. Shown are actives, neighbours in structure and some others; about 18% of the full set was active somewhere. Unless noted, the call rests on the fitted dose curve; in most records, active means well fitted curve in the direction sought with a large enough effect; inconclusive means small, poorly fitted or top-dose-only effect, or another doubt; inactive means no such curve, though single readings can be large; an effect the other way counts as inactive or inconclusive.

SMILES	DT40 TDP1 CPT	TDP1 cell noCPT	HepG2 tox	TGFb inhibitor	TDP1 inh	IL1B secr inh
Cc1cnc(CNc2cc(-c3ccccc3CN(C)C)ncn2)cn1	-7%	-15%	x	x	x	x
O=C(CSc1nccn1Cc1ccc(Cl)cc1)Nc1ccc2c(c1)OCCO2	-22%	-9%	-22%	-13%	10%	x
N/C(Cc1nc(-c2ccc(F)cc2)cs1)=N\O	-15%	-11%	-38%	9%	1%	-54*
[O-][n+]1ccccc1SSc1cccc[n+]1[O-]	0.11µM*	0.12µM*	x	x	11%	x
CN(C)c1ccc(Nc2ncnc3c2c(-c2ccccc2)cn3-c2cccc(Cl)c2)cc1	-15%	u	-21%	1%	13%	x
C=CCSC1=N/C(=C\c2sccc2C)C(=O)S1	1%	0%	-19%	-16%	3%	-21
CCc1ccc(N2C(=O)C(Cl)=C(Nc3ccc(C(=O)N4CCCC4)cc3)C2=O)cc1	-28%	-6%	0%	12%	4%	-92*
CC(C)OC(=O)c1cn(Cc2c(F)cccc2F)c2sc(-c3ccc(NC(=O)C(C)C)cc3)c(CN(C)Cc3ccccc3)c2c1=O	x	x	x	x	10%	x
O=c1[nH]c(SCc2nc3ccccc3c(=O)n2-c2ccccc2C(F)(F)F)nc2ccccc12	16µM*	u	-6%	-10%	3%	-81*
Nc1ccc(S(=O)(=O)N2CCN(S(=O)(=O)c3ccc4c(c3)OCCO4)CC2)cc1	x	x	x	x	0%	x
O=C(NCCc1ccccn1)c1cc(-c2ccc(Cl)c(Cl)c2Cl)nc2ccccc12	u	18µM*	-35%	u	0%	0
Cc1cc(C(=O)Nc2ccc(Cl)cc2)c2c(C)nn(-c3ccccc3)c2n1	9.2µM*	u	6%	u	1%	x
O=C1c2cc(Cl)ccc2OC2(CCNCC2)C12CC(c1ccc(Cl)cc1)=NO2 (stereo not given)	18µM*	18µM*	-10%	16%	u	u
CS(=O)(=O)c1ccc(C(=O)NCCN2C(=O)S/C(=C\c3cccnc3)C2=O)cc1[N+](=O)[O-]	3.7µM*	4.6µM*	-142%	14µM*	3%	-98*
Cc1ccc(OCCCc2c(C)n[nH]c2C)cc1	u	16µM*	-29%	u	1%	-16
O=C(NCc1cccc(Cl)c1)C1CCCN(c2ncnc3c2nc2n3CCCCC2)C1 (stereo not given)	-1%	12µM*	-17%	-3%	3%	u
O=S1(=O)CC(N2CCC(Cc3ccccc3)CC2)CN1Cc1ccc(F)cc1 (stereo not given)	26µM*	13µM*	-25%	u	x	-2
Cc1c(C(=O)N(C)c2ccc(Cl)cc2)cnn1-c1ccccc1	u	4.6µM*	3%	16%	x	-11
CCCCc1c(O)nc(SCC(=O)c2ccccc2)n(-c2ccccc2OC)c1=O	-9%	8.2µM*	19%	6%	5%	x
CN(CCOc1ccccc1)CC(=O)Nc1cccc(Br)c1	8%	u	-4%	-2%	-1%	5
Cc1cccc(N2C(=O)CCSC23C(=O)N(Cc2ccc(F)cc2)c2ccccc23)c1 (stereo not given)	9.2µM*	6.5µM*	18µM*	u	3%	x
COc1cccc(-c2nc(NCc3cccnc3)c3ccccc3n2)c1	-5%	-20%	x	x	x	x
CCOC(=O)C1CCN(C(=O)c2sc3nc(-c4ccccc4)cn3c2C)CC1	u	18µM*	-14%	-9%	5%	10
O=C1CN(C(=O)c2cc(Br)c(Br)s2)c2ccccc2N1	u	13µM*	-53%	0%	-1%	19
O=C(/C=C/c1ccccn1)NCC1Cc2cccc(-c3ncccn3)c2O1 (stereo not given)	2%	-12%	x	x	x	x
SMILES	DT40 TDP1 CPT	TDP1 cell noCPT	HepG2 tox	TGFb inhibitor	TDP1 inh	IL1B secr inh
CCOC(=O)N1CCN(C(=O)CCc2c(C)nc3c(c(C)nn3-c3ccc(C)c(C)c3)c2C)CC1	u	16µM*	-12%	0%	5%	23
Cc1ccc(C)c(NC(=O)CSc2ncc3c(n2)-c2ccccc2N(Cc2ccccc2C)S3(=O)=O)c1	-26%	u	5%	0%	3%	x
C[C@@H]1C/C=C/C=C/C=C/C=C/[C@H](O[C@@H]2O[C@H](C)[C@@H](O)[C@H](N)[C@@H]2O)C[C@@H]2O[C@](O)(C[C@@H](O)C[C@H]3O[C@@H]3/C=C/C(=O)O1)C[C@H](O)[C@H]2C(=O)O	1%	-1%	x	x	x	x
C/C(=N\NC(=S)Nc1ccc(C(C)C)cc1)c1ccc2c(c1)OCO2	u	23µM*	-1%	25%	8%	-17
CC(=O)OCc1cnc(C)c2oc(=O)c(C(=O)Nc3ccc(F)cc3C)cc12	x	x	-6%	0%	-1%	x
CCOC(=O)CSc1nc2c(sc3ccccc32)c(=O)n1CCO	u	u	-34%	u	5%	x
CC1(CC(=O)O)SC(=O)NC1=O (stereo not given)	3%	0%	-2%	6%	8%	4
O=C1c2ccccc2C(Nc2cccc(C(F)(F)F)c2)N1Cc1ccco1 (stereo not given)	23µM*	16µM*	-7%	-15%	5%	-5
O=C(/C=C/c1ccccc1)c1ccccn1	23µM*	16µM*	-57%	u	-14%	-12
COc1ccc(CC(=O)N2CCc3cc(OC)c(OC)cc3C2COc2ccc(F)cc2)cc1OC (stereo not given)	u	u	-8%	14%	8%	x
COC(=O)c1ccc(-n2c(C)cc(C(=O)CSc3cccc[n+]3[O-])c2C)cc1	-25%	u	-1%	-7%	8%	11
COc1ccc(C=O)cc1COc1ccc(F)cc1F	u	u	-6%	-3%	0%	14
O=C(Oc1oc(-c2ccco2)nc1C=Nc1ccccc1)c1ccoc1	5.2µM*	12µM*	1%	7%	2%	-68*
Cc1ccnc(Nc2nc3ccccc3o2)n1	u	21µM*	-58%	-11%	5%	2
CCN(CC)S(=O)(=O)c1cccc(C(=O)N/N=C/c2ccc(O)c(O)c2O)c1	15µM*	16µM*	-40%	u	6%	35
CCOC(=O)CN(C(=O)c1ccccc1[N+](=O)[O-])C(C)(C)C	-1%	2%	30%	36%	1%	12
O=c1cc(-c2ccccc2)[nH]c2nc3ccccc3n12	9.2µM*	9.2µM*	-61%	1%	3%	15
O=C(c1cccs1)N1CCN(c2nc3c(F)cc(F)cc3s2)CC1	u	u	-25%	-19%	0%	u
COc1ccccc1NS(=O)(=O)c1ccc(N/N=C/c2c(C)nn(-c3ccccc3)c2N2CCCC2)c([N+](=O)[O-])c1	u	6.5µM*	33%	25%	8%	-24
